Rows were chosen to be rich in hits. Some 3.5% of all compounds tested hit in one or more screens of this group.
Kir21 inh – inhibitors of mouse Kir2.1 inward-rectifier potassium channel. Inward rectifier potassium channel 2 (Mus musculus), P35561. HEK293-Kir2.1, FluxOR thallium flux fluorescence; active compounds read low. B-score at 10 µM. 0.85% of 310,000 active;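 active = fluorescence ratio B-score at or below minus 3 SD of library scores, with starting-brightness B-score within 2 SD, cut at about -4.2 in these data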;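 note: channel flux triggered by added potassium and thallium sulfate stimulus; B-score of peak minus minimum fluorescence over baseline after thallium stimulus; more negative B-score means stronger Kir2.1 block with less thallium influx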
KCNK3 block – human KCNK3 channel inhibitors, primary screen, CHO cells, FluxOR thallium flux, B-score; Potassium channel subfamily K member 3 (Homo sapiens), O14649; FluxOR fluorescence; active compounds read low; B-score at 10 µM; 0.84% of 340,000 active; AID 602410, 2012;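 active = B-score under library mean minus 4 SD, starting fluorescence ratio at most library mean plus 5 SD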;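 note: more negative B-score means stronger inhibition of thallium flux through KCNK3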
KCNK9 block – KCNK9 potassium channel inhibitors, primary screen, HEK293 cells, thallium flux. Potassium channel subfamily K member 9 (Homo sapiens), Q9NPC2. FluxOR thallium flux fluorescence; active compounds read low. B-score at 10 µM. 1.2% of 310,000 active. AID 488922, 2010;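 active = ratio B-score over 3 SD below the library mean, with starting fluorescence within 5 SD of its mean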;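 note: negative B-score means less thallium flux so channel inhibition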
TMEM16A inh – TMEM16A chloride channel inhibitors, primary screen, cell-based, HTS; HEK293 TMEM16A/YFP iodide influx fluorescence, ionomycin; 1.2% of 310,000 active; normalized B-score (activity score, 25-100; higher = stronger inhibition) at 10 µM;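 active = ratio plate-corrected score three or more library SD toward inhibition, starting fluorescence score within five deviations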;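 note: score derived from kinetic fluorescence span divided by baseline fluorescence per well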
Target sequence (Q8BHY3 whole entry, looked up): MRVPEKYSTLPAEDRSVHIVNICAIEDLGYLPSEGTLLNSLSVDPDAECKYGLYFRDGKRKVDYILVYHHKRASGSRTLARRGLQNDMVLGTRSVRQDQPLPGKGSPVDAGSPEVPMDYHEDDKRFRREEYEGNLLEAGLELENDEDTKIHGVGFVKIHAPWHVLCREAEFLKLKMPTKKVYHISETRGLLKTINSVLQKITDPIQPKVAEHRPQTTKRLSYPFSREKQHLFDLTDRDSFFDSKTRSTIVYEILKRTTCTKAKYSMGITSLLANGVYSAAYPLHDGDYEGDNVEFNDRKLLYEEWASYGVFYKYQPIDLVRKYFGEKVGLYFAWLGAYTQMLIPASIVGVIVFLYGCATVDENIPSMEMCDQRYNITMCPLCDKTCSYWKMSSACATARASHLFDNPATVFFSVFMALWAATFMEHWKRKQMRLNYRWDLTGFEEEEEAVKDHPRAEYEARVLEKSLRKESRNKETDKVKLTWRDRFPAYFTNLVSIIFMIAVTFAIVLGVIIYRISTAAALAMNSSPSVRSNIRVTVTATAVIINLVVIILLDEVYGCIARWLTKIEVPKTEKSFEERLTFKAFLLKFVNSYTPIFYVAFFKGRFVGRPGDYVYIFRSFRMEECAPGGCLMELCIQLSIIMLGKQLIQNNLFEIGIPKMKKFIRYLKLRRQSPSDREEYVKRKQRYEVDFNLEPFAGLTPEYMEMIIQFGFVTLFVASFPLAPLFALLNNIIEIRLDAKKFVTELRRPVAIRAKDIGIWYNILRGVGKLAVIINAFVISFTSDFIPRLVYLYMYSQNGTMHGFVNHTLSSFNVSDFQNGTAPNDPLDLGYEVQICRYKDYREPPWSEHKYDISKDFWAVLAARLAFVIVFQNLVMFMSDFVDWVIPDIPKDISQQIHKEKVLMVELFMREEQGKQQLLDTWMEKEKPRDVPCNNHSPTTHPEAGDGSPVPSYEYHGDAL
TMEM16A act – TMEM16A chloride channel activators or potentiators, primary screen, cell-based, HTS; Anoctamin-1 (Mus musculus), Q8BHY3; HEK293 TMEM16A/YFP-H148Q/I152L, iodide quench fluorescence; active compounds read low; B-score at 10 µM; 0.3% of 340,000 active; AID 623877, 2012;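 active = fluorescence-ratio B-score plate-corrected deviation score at least 3 library SD below zero, with starting fluorescence score within 5 deviations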;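 note: channel opened by trigger with iodide after compound preincubation; score built on the fluorescence ratio of max minus min over baseline; more negative score means more quench and so TMEM16A activation or potentiation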
KCNK9 inh conf – KCNK9 potassium channel inhibitors, confirmation, HEK293 cells, thallium flux, duplicate; shares compounds with KCNK9 block; FluxOR thallium flux fluorescence; 43% of 4,900 active; inhibition, % at 10 µM;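 active = thallium signal inhibited by more than 5 SD of the compound-free buffer control wells, on both duplicate plates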
Kir2-1 spec – mouse Kir2.1 channel inhibition, confirmation, selectivity assay for KCNK9 modulator project, cell-based, HEK293, thallium flux; shares compounds with KCNK9 block; Kir2.1 cells, FluxOR thallium flux fluorescence; inhibition, % at 10 µM; 4% of 4,900 active; AID 492993, 2010;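 active = thallium signal drop more than 5 SD beyond the mean of the no-compound control wells, seen in both duplicate plates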;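 note: signal is fluorescence rise after thallium addition divided by baseline fluorescence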
KCNK9 uninduced – thallium flux in non-induced HEK293 cells, confirmation, counter-screen for KCNK9 inhibitor project, cell-based, second counter screen, non-induced KCNK9-HEK293; shares compounds with KCNK9 block; FluxOR thallium flux; inhibition, % at 10 µM; 40% of 4,900 active; AID 492997, 2010;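 active = thallium signal drop beyond 5 SD of the untreated control mean, on both duplicate plates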
Of the large screens only hits and unclear results are named; the others gave an inactive call (follow-up assays come after a bar, where shown).

COc1cccc(-c2nnc(SCC(=O)Nc3ccc4c(c3)OCCO4)n2Cc2ccco2)c1	KCNK9 block -16.4 | KCNK9 inh conf 63.5% | Kir2-1 spec inactive | KCNK9 uninduced 37.0%
Cc1ccc(C2(c3noc(CN4CCC(c5ccncc5)CC4)n3)CCCC2)cc1	none | KCNK9 inh conf inactive | Kir2-1 spec inactive | KCNK9 uninduced inactive
CCN(c1ccccc1)c1ncnc2c1cnn2-c1ccccc1	none | KCNK9 inh conf inactive | Kir2-1 spec inactive | KCNK9 uninduced inactive
Cc1nn(-c2ccccc2)c2c1c(C)c(CCC(=O)N1CCOCC1)c(=O)n2C	none | KCNK9 inh conf inactive | Kir2-1 spec inactive | KCNK9 uninduced inactive
Cc1ccc(C)n1-c1nn(S(=O)(=O)c2ccccc2)c2cccc(F)c12	KCNK9 block -15 | KCNK9 inh conf 58% | Kir2-1 spec inactive | KCNK9 uninduced 42%
O=C(NCC(c1ccco1)N1CCc2ccccc2C1)C(=O)Nc1ccc(F)cc1F (configuration not stated)	none
O=C(CC1CCCC1)N1CCCC(Nc2ccc(F)cc2)C1 (configuration not stated)	none | KCNK9 inh conf inactive | Kir2-1 spec inactive | KCNK9 uninduced inactive
COc1cccc(Nc2nc(N)nc(-c3oc4ccccc4c3C)n2)c1	KCNK9 block -10 | KCNK9 inh conf 38% | Kir2-1 spec inactive | KCNK9 uninduced inactive
CCOC(=O)c1ccc(-n2c(C)nc3c(cnn3-c3ccc(Cl)cc3)c2=O)cc1	none
CCOC(=O)c1ccc(N2C(=O)c3n[nH]c(-c4ccco4)c3C2c2cccc([N+](=O)[O-])c2)cc1 (configuration not stated)	KCNK9 block -9.4 | KCNK9 inh conf 64% | Kir2-1 spec inactive | KCNK9 uninduced 30%
CC1(C)c2[nH]c3ccccc3c2C[C@@H]2C(=O)N(Cc3ccccc3)C(=O)N21	none
Cc1ccnc2nc(C(=O)OC(C)C(=O)NCc3ccccc3)nn12 (configuration not stated)	none (no result: Kir21 inh, KCNK9 block, TMEM16A inh)
COc1ccc(-c2cc(C(=O)N3CCCc4ccccc43)no2)cc1	none
CCCOC(=O)Cn1cnc2scc(-c3ccc(C)cc3)c2c1=O	none | KCNK9 inh conf inactive | Kir2-1 spec inactive | KCNK9 uninduced inactive
O=C(N/N=C/c1ccc(O)cc1)c1cc(C23CC4CC(CC(C4)C2)C3)[nH]n1	none
CCOC(=O)C1=C(C)N=c2s/c(=C/c3ccc(OCC(=O)O)cc3)c(=O)n2C1c1ccc(SC)cc1 (configuration not stated)	none
CSc1nc(NCc2ccco2)c2ccccc2n1	none
NC(=S)Nc1ccc(Cl)c(Cl)c1	none
CC(=O)N/N=c1\sc2ccccc2n1C	none
Cc1ccccc1NS(=O)(=O)c1cc(C(=O)N2CCCC2)ccc1Cl	none
COC(=O)C1(Cc2ccc3c(c2)CCC3)Cc2ccc3c(c2C1=O)CCC3 (configuration not stated)	none (no result: Kir21 inh, KCNK9 block, TMEM16A inh)
COCCNC(=S)N(CCc1c(C)[nH]c2ccccc12)Cc1ccco1	Kir21 inh -4.7 | KCNK9 inh conf inactive | Kir2-1 spec inactive | KCNK9 uninduced inactive
O=C(COC(=O)C1CCC1)NCc1ccc(Cl)cc1Cl	none
COc1cccc(-n2cnc3scc(-c4cccs4)c3c2=O)c1	none
CC1CN(Cc2ccccc2)C(=O)N(c2ccccc2)C1=O (configuration not stated)	none (no result: Kir21 inh, KCNK9 block, TMEM16A inh)
CCOC(=O)c1c(NC(=O)COC(=O)c2cc(OC)c(OC)cc2[N+](=O)[O-])sc(C)c1C	none
C=CCn1c(SCC(=O)c2ccc(O)c(O)c2)nnc1-c1cccc(OC)c1	none (no result: Kir21 inh, KCNK9 block, TMEM16A inh)
O=c1[nH]c(CSc2nc(-c3ccc(F)cc3)cs2)nc2ccccc12	none
O=C(NCc1ccco1)C1CCN(c2ccc(S(=O)(=O)N3CCOCC3)cc2[N+](=O)[O-])CC1	KCNK9 block -9.3 | KCNK9 inh conf inactive | Kir2-1 spec inactive | KCNK9 uninduced inactive
Cc1ccsc1C(=O)OCC(=O)N1CC(C)CC(C)C1 (configuration not stated)	none (no result: Kir21 inh, KCNK9 block, TMEM16A inh)
C=CCc1cc(C)ccc1OCCOCCC(C(=O)OCC)C(=O)OCC	Kir21 inh -8.6 | KCNK9 inh conf inactive | Kir2-1 spec inactive | KCNK9 uninduced inactive
O=C(NCc1ccccc1C(F)(F)F)C1CC(c2ccccc2[N+](=O)[O-])=NO1 (configuration not stated)	none
CC(NC(=O)c1cc2cc(Br)ccc2oc1=N)c1ccccc1 (configuration not stated)	TMEM16A inh 25 | KCNK9 inh conf inactive | Kir2-1 spec inactive | KCNK9 uninduced inactive
COc1ccccc1/C=C/CN1CCCC(CO)(Cc2cccc(Cl)c2)C1 (configuration not stated)	none | KCNK9 inh conf inactive | Kir2-1 spec inactive | KCNK9 uninduced inactive
O=C(CCS(=O)(=O)c1cccc2nonc12)NCc1ccc(Cl)cc1	none
CCc1ccc(C(=O)c2cnc3ccc(OC)cc3c2N2CCN(CC)CC2)cc1	none | KCNK9 inh conf inactive | Kir2-1 spec inactive | KCNK9 uninduced inactive
CC(C)N(C(=O)c1nn(C)c2c1CSc1ccccc1-2)C1CCCCC1	KCNK9 block -10, TMEM16A inh 25 | KCNK9 inh conf 34% | Kir2-1 spec inactive | KCNK9 uninduced inactive
CC1C(=O)C(C)C(c2cc(Cl)ccc2O)NC1c1cc(Cl)ccc1O (configuration not stated)	none
Cn1c(=O)c2nc(-c3ccc(Cl)cc3Cl)oc2c2ccccc21	KCNK9 block -10 | KCNK9 inh conf 28% | Kir2-1 spec inactive | KCNK9 uninduced 32%
CCOC(=O)N/N=C\c1ccc(-c2cc(Cl)ccc2Cl)o1	KCNK9 block -8.6 | KCNK9 inh conf 45% | Kir2-1 spec inactive | KCNK9 uninduced inactive
Cc1ccccc1C(=O)Oc1cccc2c(O)cccc12	none
O=C(Nc1ccccn1)c1ccc2nc(-c3ccccc3)c(-c3ccccc3)nc2c1	none (no result: KCNK3 block, TMEM16A act)
C/C(=N\NC(=S)NCCc1ccccc1)c1ccc(Cl)cc1	none | KCNK9 inh conf inactive | Kir2-1 spec inactive | KCNK9 uninduced inactive
COC(=O)CSc1nc(C(C)C)nc2ccccc12	none

Compound activity (PubChem)
